Data on 16 compounds can be found in PubChem BioAssay.

By inhibition is commonly meant the change of the read-out against control, counted positive when it falls. For orientation: remaining activity means the signal under treatment as a percentage of the control signal. What is called AC50 is the concentration at which the activity in the assay is half-maximal.

Records with an inconclusive call do not appear. For some assays here: Measured potencies and affinities stand elsewhere. Calls of active or inactive are those of the source. Unless noted, no rule for the calls is given here.

Test [1] can be described thus: antimalarial activity against Dd2 strain (AID 2302;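 active = growth inhibition above 50% at the single 2 µM test dose, taken to imply half-maximal potency below 2 µM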;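 also: 0% = DMSO untreated growth and 100% = chloroquine plus artemisinin killed control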). The settings on record: P. falciparum Dd2 in RBCs, LDH growth readout, 72 h; at 2 µM; stronger effect = higher value.
A short description of test [2]: HepG2 cytotoxicity, primary screen, cytotoxicity control for P. falciparum antimalarial project, cell-based, ATP luminescence (AID 2303;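 active = inhibition above 50%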;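 also: 0% = DMSO wells and 100% = digitonin-killed cells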). The settings on record: HepG2 viability, 24-48 h, at 10 µM, stronger effect = higher value.
Test [3] concerns the target L-lactate dehydrogenase (Plasmodium falciparum (isolate CDC / Honduras)) (UniProt Q27743). The test is described as follows: PfLDH activity inhibition – cell lysate, 3D7 strain, counter-screen for P. falciparum growth inhibition project (AID 2304).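 Also: 0% = vehicle and 100% = reference inhibitor.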 The following applies: P. falciparum 3D7 crude extract, LDH APAD/NBT absorbance; at 2 µM; stronger effect = higher value.
The nature of test [4]: inhibition of 3D7 malaria parasite growth – strain 3D7 (AID 2306).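 Also: 0% = DMSO wells and 100% = chloroquine plus artemisinin control wells.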 The following applies: P. falciparum 3D7 erythrocytic growth, LDH absorbance, 72 h; at 2 µM; stronger effect = higher value.
For test [5], the target named is Plasmodium falciparum protein kinase 6 (PK6, PF3D7_1337100) (UniProt Q8IDW1). In words: PfPK6 kinase inhibitors, biochemical, TCAMS library (AID 1159586). The settings on record: recombinant PfPK6, Kinase-Glo ATP depletion luminescence. On the technique in general: Kinase-Glo reads ATP consumption through a luciferase reaction.
Sequence of Plasmodium falciparum protein kinase 6 (PK6, PF3D7_1337100) (Q8IDW1 1-305): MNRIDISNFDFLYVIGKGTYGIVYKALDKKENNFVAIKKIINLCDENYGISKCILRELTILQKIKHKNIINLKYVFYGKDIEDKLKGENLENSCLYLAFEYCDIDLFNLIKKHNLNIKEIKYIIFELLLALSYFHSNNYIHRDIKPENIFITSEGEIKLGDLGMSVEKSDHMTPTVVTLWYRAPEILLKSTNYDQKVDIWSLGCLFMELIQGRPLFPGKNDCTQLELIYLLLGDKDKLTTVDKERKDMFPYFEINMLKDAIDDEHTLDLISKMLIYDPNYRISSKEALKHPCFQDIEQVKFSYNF
The target in test [6] is Protein kinase 7 (PK7), Plasmodium falciparum 3D7 (PF3D7_0213400) (UniProt Q7YTF7). The test is described as follows: inhibition of Plasmodium PK7 catalytic activity – biochemical, TCAMS antimalarial set, Kinase-Glo luminescence (AID 1159587). The settings on record: recombinant PfPK7, Kinase-Glo ATP depletion luminescence.
Sequence of Protein kinase 7 (PK7), Plasmodium falciparum 3D7 (PF3D7_0213400) (Q7YTF7 1-343): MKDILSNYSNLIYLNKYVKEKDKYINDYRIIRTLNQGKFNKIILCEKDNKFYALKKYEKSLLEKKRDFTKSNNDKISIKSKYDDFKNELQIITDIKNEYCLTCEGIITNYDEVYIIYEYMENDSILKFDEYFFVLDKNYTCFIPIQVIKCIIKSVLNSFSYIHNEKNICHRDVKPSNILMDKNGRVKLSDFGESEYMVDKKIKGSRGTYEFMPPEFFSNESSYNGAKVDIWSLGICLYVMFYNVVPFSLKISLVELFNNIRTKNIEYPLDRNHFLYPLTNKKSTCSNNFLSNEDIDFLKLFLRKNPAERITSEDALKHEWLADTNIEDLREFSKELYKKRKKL
Test [7] concerns the target Calcium-dependent protein kinase 4 (Plasmodium falciparum (isolate 3D7)) (UniProt Q8IBS5). The test is described as follows: PfCDPK4 kinase inhibitors, biochemical, TCAMS library (AID 1159588; cut-off not given, nearly all actives have IC50 up to about 0.91 µM). The following applies: recombinant PfCDPK4, Kinase-Glo ATP depletion luminescence.
The test system of test [8] is Aerobactin synthetase IucA (Klebsiella pneumoniae). In words: IucA aerobactin synthetase inhibitors, biochemical, Tocris library, absorbance (AID 1345561).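 Also: 100% = enzyme without compound and 0% = no enzyme.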 The settings on record: purified IucA enzyme assay, absorbance (OD) read-out; stronger effect = lower value;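 tested at 8 µM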.
Test [9] can be described thus: growth inhibition of DIPG glioma cells, dose response, cell-based, SU-DIPG-XVII, MIPE5.0, CellTiter-Glo, qHTS (AID 1347060; cut-off not given, nearly all actives have AC50 up to about 26 µM;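 also: cells exposed to compound for 48 hours before viability readout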). The settings on record: SU-DIPG-XVII viability, CellTiter-Glo ATP luminescence. For orientation: In ATP-based viability assays light output follows the ATP content of the culture.
The nature of test [10]: growth inhibition of DIPG glioma cells, dose response, cell-based, SU-DIPG-XIII, MIPE4.0, CellTiter-Glo, qHTS (AID 1347061; cut-off not given, nearly all actives have AC50 up to about 37 µM;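 also: cells exposed to compound for 48 hours before readout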). The following applies: SU-DIPG-XIII viability, CellTiter-Glo ATP luminescence.
Test [11] in a line: growth inhibition of DIPG glioma cells, dose response, cell-based, JHH-DIPG-1, MIPE4.0, CellTiter-Glo, qHTS (AID 1347062; cut-off not given, nearly all actives have AC50 up to about 27 µM;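 also: cells exposed to compound for two days before readout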). The settings on record: JHH-DIPG-1 viability, CellTiter-Glo ATP luminescence.
Test [12] in a line: growth inhibition of DIPG glioma cells, dose response, cell-based, SU-DIPG-IV, MIPE4.0, CellTiter-Glo, qHTS (AID 1347063; cut-off not given, nearly all actives have AC50 up to about 30 µM;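 also: compound exposure lasted 48 hours before the viability readout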). The following applies: SU-DIPG-IV viability, CellTiter-Glo ATP luminescence.
The nature of test [13]: growth inhibition of DIPG glioma cells, dose response, cell-based, SU-DIPG-XIII, MIPE5.0, CellTiter-Glo, qHTS (AID 1347064; cut-off not given, nearly all actives have AC50 up to about 23 µM;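 also: cells exposed to compound for 48 hours before the viability read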). The settings on record: SU-DIPG-XIII viability, CellTiter-Glo ATP luminescence.
Test [14] is described as follows: viability loss in pontine glioma line – cell-based, SU-DIPG-XXV, MIPE5.0, CellTiter-Glo, qHTS, dose response (AID 1347065; cut-off not given, nearly all actives have AC50 up to about 26 µM;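 also: cells exposed to compound for 48 hours before ATP readout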). The following applies: CellTiter-Glo ATP luminescence.
Test [15] can be described thus: SU-DIPG-VI glioma cell viability, MIPE4.0 library, CellTiter-Glo luminescence, qHTS (AID 1347066; cut-off not given, nearly all actives have AC50 up to about 30 µM;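 also: cells exposed to compound for 48 hours before readout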). The settings on record: CellTiter-Glo ATP luminescence.
Test [16] in a line: JHH-DIPG-1 glioma cell viability, MIPE5.0 library, CellTiter-Glo luminescence, qHTS (AID 1347067; cut-off not given, nearly all actives have AC50 up to about 26 µM;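 also: cells exposed to compound for 48 hours before readout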). The following applies: JHH-DIPG-1 glioma viability, CellTiter-Glo ATP luminescence.
Test [17] is described as follows: SU-DIPG-XXV glioma cell viability, MIPE5.0 library, qHTS (AID 1347068; cut-off not given, nearly all actives have IC50 up to about 30 µM). For orientation: In qHTS, concentration-response curves come from the screen itself.
Test [18] in a line: sensitizers of A549 cells to miR-34 induction, primary screen, imaging, A549 dox-inducible miR-34, nuclei and caspase counts (AID 1347080;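 active = compounds whose cell count with miR-34 switched on is under 0.7 times the count with it off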). The settings on record: A549 miR-34 inducible, Hoechst nuclei count, 48 h.
Test [19] can be described thus: modifiers of HSF1 nuclear foci, imaging, Selleck Cancer Library (AID 1347162; in the data active = plate-normalised HSF1 focus index below about 0.46). The following applies: human cells, at 10 µM; SSMD: measured here: HSF1 foci SSMD mean; cell count: measured here: cell number; plate-normalised HSF1 focus index: stronger effect = lower value.
The nature of test [20]: viability rescue of complex I mutant cybrids, primary screen, cell-based, galactose medium, ATP luminescence (AID 1645843;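 active = z-score of at least 1.8 in each of two replicates, scored against plate mean and spread of sample wells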;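 also: positive z means more ATP and so rescue of galactose-driven cybrid death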). The following applies: complex I mutant cybrid cells, 72 h, stronger effect = higher value.

Sequence of Calcium-dependent protein kinase 4 (Plasmodium falciparum (isolate 3D7)) (Q8IBS5 whole entry, looked up): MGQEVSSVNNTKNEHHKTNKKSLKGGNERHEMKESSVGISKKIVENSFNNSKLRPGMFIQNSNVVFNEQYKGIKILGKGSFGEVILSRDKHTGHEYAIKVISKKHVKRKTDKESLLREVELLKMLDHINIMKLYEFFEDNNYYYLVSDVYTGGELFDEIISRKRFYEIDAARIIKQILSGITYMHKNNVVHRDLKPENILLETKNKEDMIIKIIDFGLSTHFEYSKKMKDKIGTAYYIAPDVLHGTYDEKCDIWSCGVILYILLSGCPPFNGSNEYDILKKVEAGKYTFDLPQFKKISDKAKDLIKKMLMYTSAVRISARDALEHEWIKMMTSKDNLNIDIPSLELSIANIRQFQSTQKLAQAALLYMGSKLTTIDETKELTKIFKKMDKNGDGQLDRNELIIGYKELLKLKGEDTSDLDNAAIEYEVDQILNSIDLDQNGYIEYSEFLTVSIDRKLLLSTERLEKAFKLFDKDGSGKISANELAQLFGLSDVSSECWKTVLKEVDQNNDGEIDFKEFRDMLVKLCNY
Sequence of L-lactate dehydrogenase (Plasmodium falciparum (isolate CDC / Honduras)) (Q27743 whole entry, looked up): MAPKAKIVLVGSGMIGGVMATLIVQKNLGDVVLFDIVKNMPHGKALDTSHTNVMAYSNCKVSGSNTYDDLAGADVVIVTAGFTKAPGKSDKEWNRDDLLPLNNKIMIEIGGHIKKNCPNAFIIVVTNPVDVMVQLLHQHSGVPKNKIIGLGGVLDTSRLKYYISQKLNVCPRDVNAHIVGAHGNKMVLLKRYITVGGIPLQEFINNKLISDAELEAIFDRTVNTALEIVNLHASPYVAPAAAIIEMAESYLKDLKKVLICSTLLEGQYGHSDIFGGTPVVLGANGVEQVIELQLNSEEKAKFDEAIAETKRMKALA

`CC(C)(CNC(=O)C1CCN(Cc2ccc(Cl)cc2)CC1)c1nc(-c2ccc(Cl)c(O)c2)c(-c2ccncc2)[nH]1`: the growth inhibition in test [1] is 83% (active); in test [4], 100% (active). The figures for the inhibition in test [2] and in [3] were 36% (inactive) and -6% (inactive), respectively. Further, the outcome in test [5], in test [6] and in test [7] was inactive.

For `O=C(NC1CC1)c1ccc(Nc2nccc(-c3c(-c4cccc(NC(=O)c5c(F)cccc5F)c4)nn4ccccc34)n2)cc1`, the values for the growth inhibition in test [1] and in [4] were 96% (active) and 94% (active), respectively. The figures for the inhibition in [2] and in test [3] were 84% (active) and -1% (inactive), respectively. For the same compound, the result in test [5], in [6] and in test [7] was inactive.

Turning to `c1ccc(Oc2ccc(Nc3ccnc4cc(-c5ccc(CNCCN6CCOCC6)o5)ccc34)cc2)cc1`, the growth inhibition in test [1] and in test [4] was 99% (active) each time. Moreover, the figures for the inhibition in [2] and in test [3] were 20% (inactive) and -3% (inactive), respectively. Also, the result in [5], in test [6] and in test [7] was inactive.

Take `CN(C)CCOc1ccc(-c2cc(-c3ccnc(N)n3)c(-c3ccc(Cl)c(O)c3)o2)cc1`: the growth inhibition in test [1] was 91% (active); in test [4], 101% (active). The inhibition was 14% (inactive) in [2] and 5% (inactive) in test [3]. Besides, the result in [5], in test [6] and in [7] was inactive.

As for `O=C(NCCCN1CCCCC1)c1ccc(Nc2nccc(Nc3ccc(Oc4ccccc4)cc3)n2)cc1`, the results for the growth inhibition in [1] and in test [4] were 61% (active) and 100% (active), respectively. Besides, the results for the inhibition in test [2] and in [3] were 30% (inactive) and -3% (inactive), respectively. The result in [5], in test [6] and in [7] was inactive.

As to `O=C(NCCN1CCCC1)c1cccc(Nc2nccc(Nc3ccc(Oc4ccccc4)cc3)n2)c1`, the figures for the growth inhibition in [1] and in test [4] were 18% (inactive) and 100% (active), respectively. For the same compound, the figures for the inhibition in [2] and in test [3] were 33% (inactive) and -3% (inactive), respectively. The outcome in [5], in test [6] and in [7] was inactive.

Turning to `O=C(NCCCN1CCCCC1)c1cccc(Nc2nccc(Nc3ccc(Oc4ccccc4)cc3)n2)c1`, the results for the growth inhibition in test [1] and in test [4] were 12% (inactive) and 96% (active), respectively. Further, the results for the inhibition in test [2] and in test [3] were 47% (inactive) and 2% (inactive), respectively. The result in [5], in test [6] and in test [7] was inactive.

In the case of `CC(C)(CN)c1cc(-c2ccc(Cl)c(O)c2)c(-c2ccncc2)o1`, the results for the growth inhibition in test [1] and in test [4] were 97% (active) and 92% (active), respectively. Besides, the inhibition in [2] was 44% (inactive); in [3], 7% (inactive). Moreover, the outcome in test [5] and in [6] was inactive.

As for `Cc1[nH]c(/C=C2\C(=O)Nc3ccc(S(=O)(=O)Cc4c(Cl)cccc4Cl)cc32)c(C)c1C(=O)N1CCC[C@@H]1CN1CCCC1`, the growth inhibition is 92% (active) in test [1] and 85% (active) in test [4]. The inhibition in test [2] was 33% (inactive); in test [3], -1% (inactive). The result in [5], in test [6], in test [10] and in test [17] was inactive. In addition, in test [8], the remaining activity was 123% (inactive). In addition, the AC50 in [9] was 9.34 µM (active); in test [11], 26.4 µM (active); in test [12], 23.5 µM (active); in [13] it was 9.34 µM (active); in [14], 8.33 µM (active); in test [15], 8.33 µM (active). Besides, the AC50 in test [16] was 5.9 µM (active). In addition, the fold change in [18] (stronger effect = lower value, cell number ratio, induced over uninduced) was 1.1 (inactive); in [18] (measured here: relative caspase fold change +Dox/-Dox), 1.29. The cell count in test [18] (measured here: total cells with miR-34 induction, stronger effect = lower value) was determined as 5950; in test [18] (measured here: total cells without miR-34 induction), 5410; in test [19] it was 7510. The SSMD in test [19] was 0.661. In test [19], the plate-normalised HSF1 focus index was 1.05 (inactive). Moreover, in [20], the z-score is -0.7 (inactive).

On to `CCn1c(-c2nonc2N)nc2c(-c3cccc(NC(=O)Nc4ccc5c(c4)CCC5)c3)ncc(OCCCN)c21`, for which the growth inhibition in test [1] was 94% (active); in test [4], 99% (active). Further, the inhibition in [2] was 26% (inactive); in [3], -2% (inactive). Also, the outcome in test [5] and in test [6] was inactive.

For `Cc1nnc(-c2cccc(Nc3ccnc4cc(-c5nccs5)ccc34)c2)o1`, the growth inhibition in test [1] was 89% (active); in test [4], 95% (active). Besides, the inhibition is 38% (inactive) in [2] and -2% (inactive) in [3]. Besides, the outcome in test [5], in [6] and in test [7] was inactive.

On to `Cc1ccc(Nc2nc3cc(N(C)c4ccnc(Nc5cccc(CCS(C)(=O)=O)c5)n4)ccc3n2C)cc1`, for which the growth inhibition in test [1] is 73% (active); in [4] it was 99% (active). The inhibition in test [2] is 78% (active); in test [3], 4% (inactive). The outcome in [5], in [6] and in test [7] was inactive.

As for `Oc1cccc(Nc2ccnc3cc(-c4nccs4)ccc23)c1`, the inhibition in test [2] was -10% (inactive); in test [3] it was -7% (inactive). Moreover, the growth inhibition in test [4] is 98% (active). Also, the outcome in test [5], in test [6] and in [7] was inactive.

Turning to `CCn1c(-c2nonc2N)nc2c(-c3cccc(NC(=O)Nc4ccc(C(F)(F)F)cc4)c3)ncc(OCCCN)c21`, the growth inhibition was 63% (active) in test [1] and 94% (active) in test [4]. The inhibition in test [2] was 36% (inactive); in test [3], 6% (inactive). The result in test [5] and in test [6] was inactive.

In the case of `NCc1ccc(Nc2nccc(Nc3ccc(-c4ccccc4)cc3)n2)cc1`, the values for the growth inhibition in test [1] and in test [4] were 98% (active) and 101% (active), respectively. Besides, the inhibition is 47% (inactive) in [2] and -1% (inactive) in test [3]. In addition, the outcome in test [5], in test [6] and in test [7] was inactive.

With `NC(=O)c1ccccc1Nc1nc(Nc2ccn[nH]2)ncc1Cl`, the growth inhibition in [1] was 93% (active); in test [4], 96% (active). The inhibition in test [2] is 67% (active); in test [3], -4% (inactive). Also, the result in test [5], in test [6] and in [7] was inactive.
